The record followed here is PubChem BioAssay (NCATS).

Results filed as inconclusive are left out. Where a call stands in place of a potency, no number is given. Active and inactive are the calls of the source. Calls come from the whole dose curve; as a rule, active = well fitted inhibition curve with a large enough effect; inconclusive = small, poorly fitted or top-dose-only effect, or effect the other way; inactive = flat fitted curve, though single readings scatter.

Chain of ATP-dependent 6-phosphofructokinase (Trypanosoma brucei brucei) (O15648 whole entry, looked up): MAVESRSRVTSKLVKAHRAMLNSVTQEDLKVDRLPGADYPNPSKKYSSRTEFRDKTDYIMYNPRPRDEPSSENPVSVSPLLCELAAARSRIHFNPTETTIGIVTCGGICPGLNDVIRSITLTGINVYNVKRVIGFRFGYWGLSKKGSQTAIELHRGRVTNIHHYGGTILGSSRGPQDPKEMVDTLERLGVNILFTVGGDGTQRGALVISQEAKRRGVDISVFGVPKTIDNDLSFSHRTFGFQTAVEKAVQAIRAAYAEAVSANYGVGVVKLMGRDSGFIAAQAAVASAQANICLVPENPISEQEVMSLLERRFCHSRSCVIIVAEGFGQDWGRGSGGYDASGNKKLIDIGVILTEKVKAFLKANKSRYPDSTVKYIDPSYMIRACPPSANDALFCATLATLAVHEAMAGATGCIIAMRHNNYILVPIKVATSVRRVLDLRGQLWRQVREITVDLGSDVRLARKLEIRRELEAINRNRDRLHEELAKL

The test deals with ATP-dependent 6-phosphofructokinase (Trypanosoma brucei brucei) (UniProt O15648). Nature of the test: qHTS Assay to Find Inhibitors of T. brucei phosphofructokinase: hit validation (AID 492961).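 Note: luminescence reports ADP formed as PFK phosphorylates fructose-6-phosphate with ATP.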 The note with it: T. brucei PFK, ADP-Glo luminescence; series mostly up to 51.4 µM. An excerpt:
NIH Molecular Libraries Probe Production Network [MLPCN] NIH Chemical Genomics Center [NCGC] Grant: 1 R03 MH092153-01 PI Name: Malcolm Walkinshaw, University of Edinburgh NCGC Assay Overview: Various species of the protozoan family Trypanosomatidae are responsible for a range of serious human diseases in tropical and subtropical areas of the world. […] Many of the disorders caused by trypanosomatids are fatal if left untreated, but most currently used drugs are inefficient and toxic. […] Oxidative metabolism involving the mitochondrial tricarboxylic acid cycle and oxidative phosphorylation are repressed in these parasites, and recent RNA interference (RNAi) experiments have shown that even partial depletion of certain individual glycolytic enzymes can lead to the death of cultured parasites. One such glycolytic enzyme, phosphofructokinase (PFK), catalyzes the formation of fructose-1,6-bisphosphate (F1,6BP) and ADP from fructose-6-phosphate (F6P) and ATP, and in many metabolic circumstances makes an important contribution to the control of flux through the glycolytic pathway. As a specific glycolytic target, PFK is particularly attractive as it catalyzes the first irreversible step in glycolysis, and structural and kinetic studies have shown very substantial and essential differences from corresponding host enzymes, allowing for the discovery of parasite-selective inhibitors. The goal of this screen is to find small-molecule inhibitors of T. brucei PFK using a biochemical assay that measures PFK activity as a function of ADP production. A luminescence-based assay for T. brucei PFK activity has been developed which uses luciferase to detect production of ADP. Traditional luciferase-based nucleotide detection reagents rely on ATP production as a direct substrate for the luciferase reaction; however, PFK catalyzes the transfer of a phosphate from ATP to F6P, resulting in the net depletion of ATP. To directly measure the ADP product of the PFK reaction, we used the ADP-Glo detection kit (Promega), which utilizes two separate reactions to 1) deplete all remaining uncatalyzed ATP and 2) convert all remaining ADP to ATP, which is then detected through a traditional luciferase-coupled reaction. Compounds were screened as a concentration-titration series that ranged from 57 uM to 0.7 nM.
NCGC Assay Protocol Summary: Substrate buffer was dispensed into white, solid 1536-well plates at 3uL/well in 0.1M triethanolamine (TEA) buffer, pH 8.0, containing final concentrations of 5 mM MgCl2, 0.01% Tween20, 0.5 mM fructose-6-phosphate (F6P) and 0.1mM ATP. Then, 23 nL of compounds or DMSO were delivered to each well using a pin tool. One uL T. brucei PFK (0.1M TEA, 0.01% Tween20, 0.1% bovine serum albumin (BSA) and 1.25nM PFK, final concentrations) was then dispensed, and plates were incubated at room temperature for 45 min. The luminescent detection reagent, ADP-Glo (Promega), was then added in two steps: the first reagent, ADP-Glo (which converts remaining uncatalyzed ATP), was added at 2.5uL/well and incubated for ten minutes at room temperature, and the second component, Kinase Detection reagent (which converts ADP to ATP as a substrate for luciferase-based luminescence), was added immediately after at 5uL/well, followed by one final ten minute room temperature incubation. The plates were measured on a ViewLux plate reader for luminescent signal using a clear filter with a one second exposure. The %Activity was determined from the corrected luminescence values. As no specific T. brucei PFK inhibitors have been identified in the literature, 1x (1.25nM) and 0x PFK enzyme controls (untreated) were included to normalize %Activity of identified inhibitors; 0x enzyme values corresponded to 100%Activity (full inhibition), while 1x PFK enzyme values were used to normalize 0%Activity (no inhibition). Concentration-response curves were fitted to the signals arising from the resulting luminescence. […]
A general note: qHTS replaces the single test concentration by a dilution series.
For `CN(Cc1cc(Br)cc(Br)c1N)C1CCCCC1`, the Potency entry is “inactive”. In the case of `Cn1nnc2c(C(N)=O)ncn2c1=O` it was “inactive”; in that of `CC[C@H](NC(C)C)[C@H](O)c1ccc(O)c2[nH]c(=O)ccc12`, “inactive”. For the compound `Cc1oc(=O)oc1CN1CCN(c2cc3c(cc2F)c(=O)c(C(=O)O)c2n3C(C)S2)CC1` (stereo not given), the Potency entry is “inactive”.

Consider `COC(=O)Nc1nc2ccc(Sc3ccccc3)cc2[nH]1`, for which the Potency entry was “inactive”. In the case of `CN1CCN(c2c(F)cc3c(=O)c(C(=O)O)cn4c3c2OCN4C)CC1` it was “inactive”. Consider `Oc1c(Cl)cc(Cl)c2cccnc12`, for which the Potency entry was “inactive”. In the case of `CC(N)C12CC3CC(CC(C3)C1)C2` (stereo not given) it was “inactive”. For the compound `CCOC(=O)c1ccc(C#Cc2ccc3c(c2)C(C)(C)CCS3)nc1`, the Potency result is “inactive”. Take `CCn1cc(C(=O)O)c(=O)c2cc(F)c(N3CCNCC3)cc21`: the Potency result was “inactive”. As for `NC(N)=NC(N)=NCCc1ccccc1`, the Potency entry is “inactive”. In the case of `CN(CCOc1ccc(CC2SC(=O)NC2=O)cc1)c1ccccn1` (stereo not given) it was “inactive”; in that of `CCN(C)C(=O)Oc1cccc([C@H](C)N(C)C)c1`, “inactive”. In the case of `NC(=O)c1cccnc1` it was “inactive”. Take `CCn1cc(C(=O)O)c(=O)c2cc(F)c(N3CCN(C)CC3)cc21`: the Potency entry was “inactive”. `CC(=O)Oc1ccccc1C(=O)Nc1ncc([N+](=O)[O-])s1`: the Potency result was “inactive”. In the case of `O=C(O)CCn1c2c(c3ccccc31)C[C@H](NS(=O)(=O)c1ccc(F)cc1)CC2` it was “inactive”; in that of `CCCN[C@H]1CCc2nc(N)sc2C1`, “inactive”; in that of `C#CCN[C@@H]1CCc2ccccc21`, “inactive”. In the case of `CC(C)(Sc1cc(C(C)(C)C)c(O)c(C(C)(C)C)c1)Sc1cc(C(C)(C)C)c(O)c(C(C)(C)C)c1` it was “inactive”. For the compound `CN1CCN(c2c(F)cc3c(=O)c(C(=O)O)cn(CCF)c3c2F)CC1`, the Potency entry was “inactive”. As for `CNNCc1ccc(C(=O)NC(C)C)cc1`, the Potency result was “inactive”.

`O=NN(CCCl)C(=O)NC1CCCCC1`: the Potency result was “inactive”. In the case of `CC(C)OC(=O)C(C(=O)OC(C)C)=C1SC=CS1` it was “inactive”. In the case of `COc1cccc(N(C)C(=S)Oc2ccc3c(c2)CCCC3)n1` it was “inactive”. With `NCCCC(O)(P(=O)(O)O)P(=O)(O)O`, the Potency result is “inactive”. On to `Cc1ccnc2c1NC(=O)c1cccnc1N2C1CC1`, for which the Potency result is “inactive”.

Take `N[C@@H](C(=O)N[C@@H]1C(=O)N2C(C(=O)O)=C(Cl)CS[C@H]12)c1ccccc1`: the Potency entry was “inactive”. In the case of `CNC1CCCN(c2c(F)cc3c(=O)c(C(=O)O)cn(C4CC4)c3c2OC)C1` (stereo not given), the Potency result is “inactive”. For the compound `CCCc1nc(C)c2c(=O)[nH]c(-c3cc(S(=O)(=O)N4CCN(CC)CC4)ccc3OCC)nn12`, the Potency result is “inactive”. In the case of `CCCCCCNC(=O)n1cc(F)c(=O)[nH]c1=O` it was “inactive”; in that of `O=P(O)(O)C(O)(Cc1cccnc1)P(=O)(O)O`, “inactive”; in that of `S=P(N1CC1)(N1CC1)N1CC1`, “inactive”.

Consider `Nc1ccc(S(=O)(=O)Nc2ccccn2)cc1`, for which the Potency entry was “inactive”.

For `CC(C)Cn1cnc2c(N)nc3ccccc3c21`, the Potency result is “inactive”. In the case of `Nc1[nH]c(=O)ncc1F` it was “inactive”; in that of `CN1CCCC(n2nc(Cc3ccc(Cl)cc3)c3ccccc3c2=O)CC1` (stereo not given), “inactive”; in that of `CCn1cc(C(=O)O)c(=O)c2cc(F)c(N3CCNCC3)nc21`, “inactive”.

Consider `COc1ncnc(NS(=O)(=O)c2ccc(N)cc2)c1OC`, for which the Potency result is “inactive”. In the case of `O=C(O)c1cn(C2CC2)c2cc(N3CCNCC3)c(F)cc2c1=O` it was “inactive”.
